Drawing on PubChem BioAssay AID602399 (Sanford-Burnham Center for Chemical Genomics, 2012), this text covers inhibition for 24 compounds.

In all, about 360,000 compounds went through this assay and about 2,800 (0.78%) were called active. Rule as the data show it: active = inhibition above about 26%; inactive = the rest. The list comes from a sample in which actives are over-represented; it also holds similar structures and randomly drawn compounds.

The test system of this assay is Nicotinate-nucleotide adenylyltransferase NadD (Staphylococcus aureus N315). The assay can be described thus: S. aureus NadD enzyme activity blockers – biochemical, colorimetric, uHTS, primary screen (AID 602399). As to conditions: purified NadD enzyme, colorimetric absorbance read-out; at 20 µM; active compounds read high.
Usually inhibition stands for the relative decrease from the control value, in per cent. As to `CCOc1ccc(-c2n[nH]c(=S)n2/N=C/c2cc3c(cc2[N+](=O)[O-])OCO3)cc1`, the inhibition is 33.3% (active). The result for `CC(C)(C)NC(=O)C(c1ccncc1)N(C(=O)CNC(=O)c1ccco1)c1ccc2c(c1)OCO2` (centres undefined) reads -2.29% (inactive). Then `COc1ccc(Cl)cc1S(=O)(=O)N1CCC(O)(c2ccc(Cl)cc2)CC1`, with -4.67% (inactive); and `COc1ccc(NC(=O)COc2ccc(C(=O)OCC(=O)N(C)C3CCS(=O)(=O)C3)cc2OC)cc1` (centres undefined), with -2.63% (inactive). The result for `CCOc1ccccc1C1CC(c2ccc(Cl)cc2)Nc2nc(N)nn21` (centres undefined) reads 9.48% (inactive); that for `Cc1c(OC(C)C(=O)N[C@@H](Cc2ccccc2)C(=O)O)ccc2c3c(c(=O)oc12)CCCC3` (some centres undefined), 3.9% (inactive). As to `COc1ccccc1C(=O)NCC(=O)OCC(=O)Nc1nnc(-c2ccccc2)o1`, the inhibition was 10.3% (inactive). Then `Cc1noc(C)c1S(=O)(=O)N(C)C[C@H]1Oc2ccc(NC(=O)C3CC3)cc2C(=O)N([C@H](C)CO)C[C@@H]1C`, with 4.79% (inactive); and `O=C(CCc1ccccc1Cl)Nc1ccc(S(=O)(=O)Nc2nccs2)cc1`, with -3.71% (inactive). With `O=C(COC(=O)c1cc(S(=O)(=O)N2CCOCC2)ccc1F)NC1CC1`, the inhibition was -7.35% (inactive). Then `COc1ccc(S(=O)(=O)N/N=C\c2ccc(OC)c(COc3ccc(C)cc3[N+](=O)[O-])c2)cc1`, with 18.5% (inactive). For the compound `COc1ccc(/C=C(\C#N)C(=O)NCCCn2ccnc2)cc1`, the inhibition was -0.938% (inactive). Then `O=C(O)CCCCCCCCc1cn(CN2C(=O)c3ccccc3C2=O)nn1`, with 1.47% (inactive); and `Cc1ccc(/C=C/C(=O)Nc2ccc([N+](=O)[O-])c(NC(=O)/C=C/c3ccc(C)o3)c2)o1`, with 47.9% (active); and `Cc1cccc(N=C2NC(=O)/C(=C/c3cn(C)c4ccccc34)S2)c1`, with 37% (active). The result for `CCC(C)OC(=O)C(C)Oc1ccc(-c2ccccc2)cc1` (centres undefined) reads 2.06% (inactive); that for `Cc1ccccc1OCC(=O)N(Cc1cccc(F)c1)C1CCS(=O)(=O)C1` (centres undefined), -3.33% (inactive). The result for `Nc1nc2n(n1)C(c1ccco1)CC(c1ccc(Cl)c(Cl)c1)N2` (centres undefined) reads 47.1% (active). Consider `CC(C)(C)C(=O)c1cnc(Nc2ccccc2)s1`, for which the inhibition was -4.48% (inactive).

For the compound `CCCc1c(C(=O)Nc2ccc(F)cc2)cnn1-c1ccccc1`, the inhibition was -0.321% (inactive). The result for `Cc1ccc2nc(SCC(=O)N3CC(C)OC(C)C3)nc(=O)n2c1` (centres undefined) reads -2.71% (inactive). The result for `O=C1Nc2cc(C(=O)N3CCN(c4ccc(F)cc4)CC3)ccc2NC1CSCc1cccc(F)c1` (centres undefined) reads 36.8% (active); that for `COc1ccc(NC(=O)N(C)C[C@@H]2OCc3cn(nn3)CCCC(=O)N([C@H](C)CO)C[C@H]2C)c(OC)c1`, -0.14% (inactive); that for `CCOC(=O)C1=C(C)c2ccccc2OC1C(=O)OCC` (centres undefined), -1.62% (inactive).
